Results published in PubChem BioAssay (NCATS).
Where “and” joins values, the source holds several entries; their conditions need not be identical. Equal entries are not always repeated. Results filed as inconclusive are left out. Calls of active or inactive are those of the source. Unless noted, the call rests on the fitted dose curve; in most records, active means well fitted curve in the direction sought with a large enough effect; inconclusive means small, poorly fitted or top-dose-only effect, or another doubt; inactive means no such curve, though single readings can be large; an effect the other way counts as inactive or inconclusive.

Legend:
JEG-3 = experiment: Primary qHTS to identify gynecologic anti-cancer compounds using libraries of approved drugs and bioactive compounds (AID 1345084); settings: Gynecologic cancer cell panel viability, ATPlite luminescence, 48 h; series mostly up to 57.5 µM; further: on the % scale 0 is the no-effect control and ±100 the full control effect; nearly all actives have a fitted effect of over 55% in size
Procedure, shortened: (§1)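 In this quantitative HTS, cell killing is estimated from loss of ATP-dependent luciferase light. Cells see five compound concentrations over a 48 h exposure.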

OV90 = experiment: as above; settings: Gynecologic cancer cell panel viability, ATPlite luminescence, 48 h; series mostly up to 57.5 µM
Procedure, shortened: as §1

PA-1 = experiment: as above; settings: Gynecologic cancer cell panel viability, ATPlite luminescence, 48 h; series mostly up to 57.5 µM
Procedure, shortened: as §1

SKOV3 = experiment: as above; settings: Gynecologic cancer cell panel viability, ATPlite luminescence, 48 h; series mostly up to 57.5 µM
Procedure, shortened: as §1

Tov-21-G = experiment: as above; settings: Gynecologic cancer cell panel viability, ATPlite luminescence, 48 h; series mostly up to 57.5 µM
Procedure, shortened: as §1

Tov112D = experiment: as above; settings: Gynecologic cancer cell panel viability, ATPlite luminescence, 48 h; series mostly up to 57.5 µM
Procedure, shortened: as §1

[1] = Drug repurposing screens with cells derived from glioblastoma tumor samples (AID 1345199); settings: GBM patient neurospheres viability, ATP luminescence, 48 h; further: on the % scale 0 is the no-effect control and ±100 the full control effect; nearly all actives have a fitted effect of over 40% in size
Procedure, shortened: (§2)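 Primary testing used CD133+ neurospheres from four GBM patients, seven concentrations, 48 h exposure and ATP-based viability; confirmation added three slower-growing patient lines.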

astro = experiment: as above; settings: viability, ATP luminescence, 48 h; series mostly up to 45.9 µM
Procedure, shortened: as §2

[2] = molecular target: Nuclear receptor subfamily 1 group I member 2 (Rattus norvegicus) (UniProt Q9R1A7); experiment: qHTS assay for small molecule activators of the rat pregnane X receptor (rPXR) signaling pathway (AID 651751; call rule not given here; further: 0% is about no effect); settings: rPXR reporter cells, luciferase (One-Glo), 24 h
[3] = at 20 µM (top of the series), tumour line C
[4] = at 21.2 µM (top of the series), tumour line B
[5] = at 21.2 µM (top of the series), tumour line D
[6] = at 21.3 µM (top of the series), tumour line A
[7] = at 45.9 µM (top of the series), tumour line B
[8] = at 45.9 µM (top of the series), tumour line D
[9] = at 46 µM (top of the series), tumour line A
[10] = at 46.1 µM (top of the series), tumour line C

Chain of Nuclear receptor subfamily 1 group I member 2 (Rattus norvegicus) (Q9R1A7 whole entry, looked up): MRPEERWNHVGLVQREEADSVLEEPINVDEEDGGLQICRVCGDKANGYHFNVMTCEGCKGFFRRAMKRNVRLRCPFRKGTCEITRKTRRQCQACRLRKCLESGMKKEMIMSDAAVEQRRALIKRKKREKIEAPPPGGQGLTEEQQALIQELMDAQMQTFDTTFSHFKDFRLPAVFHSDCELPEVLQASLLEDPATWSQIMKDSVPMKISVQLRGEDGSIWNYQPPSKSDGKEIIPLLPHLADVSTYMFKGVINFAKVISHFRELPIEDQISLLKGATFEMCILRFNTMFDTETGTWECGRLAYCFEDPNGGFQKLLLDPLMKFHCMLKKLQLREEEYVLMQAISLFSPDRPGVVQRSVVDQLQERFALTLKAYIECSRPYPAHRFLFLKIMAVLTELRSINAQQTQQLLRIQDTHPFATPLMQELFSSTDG

Nc1[nH]c(=O)ncc1F
inactive: Potency (JEG-3) | Potency (OV90) | Potency (PA-1) | Potency (SKOV3) | Potency (Tov-21-G) | Potency (Tov112D) | activity, negative = cell killing [1, 3] 6.56% | activity, negative = cell killing [1, 4] -3.24% | activity, negative = cell killing [1, 5] -9.05% | activity, negative = cell killing [1, 6] -15% | Potency (astro)

Cc1ncc([N+](=O)[O-])n1CCO
inactive: Potency (JEG-3) | Potency (OV90) | Potency (PA-1) | Potency (SKOV3) | Potency (Tov-21-G) | Potency (Tov112D) | activity, negative = cell killing [1, 7] -7.77% | activity, negative = cell killing [1, 8] 10.9% | activity, negative = cell killing [1, 9] -19.2% | activity, negative = cell killing [1, 10] 12.6% | max response [2] 6.53%

O=P(O)(O)C(O)(Cc1cccnc1)P(=O)(O)O
inactive: Potency (JEG-3) | Potency (OV90) | Potency (PA-1) | Potency (SKOV3) | Potency (Tov-21-G) | Potency (Tov112D) | activity, negative = cell killing [1, 7] -9.54% | activity, negative = cell killing [1, 8] -7.26% | activity, negative = cell killing [1, 10] 2.44% | Potency (astro)

O=C(O)c1cn(C2CC2)c2cc(N3CCNCC3)c(F)cc2c1=O
inactive: Potency (JEG-3) | Potency (OV90) | Potency (PA-1) | Potency (SKOV3) | Potency (Tov-21-G) | Potency (Tov112D) | activity, negative = cell killing [1, 3] -4.75% | activity, negative = cell killing [1, 4] -18.6% | activity, negative = cell killing [1, 5] 4.14% | Potency (astro)

O=C(O)c1cc(=O)[nH]c(=O)[nH]1
inactive: Potency (JEG-3) | Potency (OV90) | Potency (PA-1) | Potency (SKOV3) | Potency (Tov-21-G) | Potency (Tov112D) | activity, negative = cell killing [1, 7] -3.6% | activity, negative = cell killing [1, 8] 11.2% | activity, negative = cell killing [1, 9] -24.7% | activity, negative = cell killing [1, 10] -0.704% | Potency (astro) | max response [2] -3.54%

CCn1cc(C(=O)O)c(=O)c2cc(F)c(N3CCNCC3)nc21
inactive: Potency (JEG-3) | Potency (OV90) | Potency (PA-1) | Potency (SKOV3) | Potency (Tov-21-G) | Potency (Tov112D) | activity, negative = cell killing [1, 3] -1.66% | activity, negative = cell killing [1, 4] -1.31% | activity, negative = cell killing [1, 5] -17.3% | activity, negative = cell killing [1, 6] -3.28% | Potency (astro)

Cc1cc(NS(=O)(=O)c2ccc(N)cc2)no1
inactive: Potency (JEG-3) | Potency (OV90) | Potency (PA-1) | Potency (SKOV3) | Potency (Tov-21-G) | Potency (Tov112D) | activity, negative = cell killing [1, 7] 0.277% | activity, negative = cell killing [1, 8] -26.8% | activity, negative = cell killing [1, 9] -6.57% | activity, negative = cell killing [1, 10] 7.15% | Potency (astro) | max response [2] 3.86%

Cn1nnc2c(C(N)=O)ncn2c1=O
inactive: Potency (JEG-3) | Potency (OV90) | Potency (PA-1) | Potency (SKOV3) | Potency (Tov-21-G) | Potency (Tov112D) | activity, negative = cell killing [1, 7] -3.24% | activity, negative = cell killing [1, 8] -16.1% | activity, negative = cell killing [1, 9] -21.4% | activity, negative = cell killing [1, 10] -14.3% | Potency (astro)

CCOCC(O)COc1ccc(NC(=O)CC[S+](C)C)cc1 (stereo not given)
inactive: Potency (JEG-3) | Potency (OV90) | Potency (PA-1) | Potency (SKOV3) | Potency (Tov-21-G) | Potency (Tov112D) | activity, negative = cell killing [1, 7] -7.04% | activity, negative = cell killing [1, 8] -30.9% | activity, negative = cell killing [1, 9] -26.7% | activity, negative = cell killing [1, 10] -28.1% | Potency (astro)

CC(C)OC(=O)OCOP(=O)(CO[C@H](C)Cn1cnc2c(N)ncnc21)OCOC(=O)OC(C)C
inactive: Potency (JEG-3) | Potency (OV90) | Potency (PA-1) | Potency (SKOV3) | Potency (Tov-21-G) | Potency (Tov112D) | activity, negative = cell killing [1, 7] -7.36% | activity, negative = cell killing [1, 8] -12.2% | activity, negative = cell killing [1, 9] -9.04% | activity, negative = cell killing [1, 10] -6.09% | Potency (astro)

CCOC(=O)[C@H](CCc1ccccc1)N[C@H]1CS[C@H](c2cccs2)CN(CC(=O)O)C1=O
inactive: Potency (JEG-3) | Potency (OV90) | Potency (PA-1) | Potency (SKOV3) | Potency (Tov-21-G) | Potency (Tov112D) | activity, negative = cell killing [1, 7] -5.27% | activity, negative = cell killing [1, 8] -7.87% | activity, negative = cell killing [1, 9] -16.7% | activity, negative = cell killing [1, 10] -21.6% | Potency (astro)

CC1=NN(c2ccccc2)C(=O)C1
inactive: Potency (JEG-3) | Potency (OV90) | Potency (PA-1) | Potency (SKOV3) | Potency (Tov-21-G) | Potency (Tov112D) | activity, negative = cell killing [1, 7] -3.42% | activity, negative = cell killing [1, 8] -8.39% | activity, negative = cell killing [1, 9] -29.7% | activity, negative = cell killing [1, 10] -6.42% | max response [2] 3.89% and 0.779%

O=C(O)CCn1c2c(c3ccccc31)C[C@H](NS(=O)(=O)c1ccc(F)cc1)CC2
inactive: Potency (JEG-3) | Potency (OV90) | Potency (PA-1) | Potency (SKOV3) | Potency (Tov-21-G) | Potency (Tov112D) | activity, negative = cell killing [1, 7] -3.62% | activity, negative = cell killing [1, 8] -7.83% | activity, negative = cell killing [1, 9] -16.4% | activity, negative = cell killing [1, 10] -18.1% | Potency (astro)

NCCCC(O)(P(=O)(O)O)P(=O)(O)O
inactive: Potency (JEG-3) | Potency (OV90) | Potency (PA-1) | Potency (SKOV3) | Potency (Tov-21-G) | Potency (Tov112D) | activity, negative = cell killing [1, 7] -8.76% | activity, negative = cell killing [1, 8] 1.9% | activity, negative = cell killing [1, 9] -6.09% | activity, negative = cell killing [1, 10] -10.2% | Potency (astro)

NS(=O)(=O)c1cc2c(cc1Cl)NC(C(Cl)Cl)NS2(=O)=O (stereo not given)
inactive: Potency (JEG-3) | Potency (OV90) | Potency (PA-1) | Potency (SKOV3) | Potency (Tov-21-G) | Potency (Tov112D) | activity, negative = cell killing [1, 3] 6.84% | activity, negative = cell killing [1, 4] -4.6% | activity, negative = cell killing [1, 5] -11.1% | activity, negative = cell killing [1, 6] -6.45% | Potency (astro)
